In PubChem BioAssay (Tox21):
“And” between values parts separate entries of the source, which are not always exact repeats. Identical values can stand only once. Records with an inconclusive call do not appear. The source made the active and inactive calls. Calls follow the shape of the full dose curve.

Assay: qHTS assay for small molecule agonists of the antioxidant response element (ARE) signaling pathway - cell viability counter screen (AID 743203); also: nearly all actives have a fitted effect of over 55% in size
Details: ARE-bla HepG2 viability, CellTiter-Glo luminescence, 16 h; series mostly up to 73.3 µM; viability change, negative = cytotoxic: at the top concentration
Excerpt: National Center for Advancing Translational Sciences [NCATS]
NIH Chemical Genomics Center [NCGC]
U.S. Environmental Protection Agency [EPA]
National Institutes of Environmental Health Sciences [NIEHS]
National Toxicology Program [NTP]
U.S. Food and Drug Administration [FDA]
Oxidative stress has been implicated in the pathogenesis of a variety of diseases ranging from cancer to neurodegeneration. The antioxidant response element (ARE) signaling pathway plays an important role in the amelioration of oxidative stress. The CellSensor ARE-bla HepG2 cell line (Invitrogen) can be used for analyzing the Nrf2/antioxidant response signaling pathway. Nrf2 (NF-E2-related factor 2) and Nrf1 are transcription factors that bind to AREs and activate these genes. The CellSensor ARE-bla Hep G2 cell line contains a beta-lactamase reporter gene under control of the Antioxidant Response Element (ARE) stably integrated into HepG2 cells. The activation of the report gene under culture conditions can be detected by fluorescence intensity. This cell line has been used to screen the Tox21 10K compound library to identify agonists that induce oxidative stress. The cytotoxicity of the Tox21 compound library against the ARE-bla cell line was tested in parallel by measuring the cell viability using CellTiter-Glo assay (Promega, Madison, WI) in the same wells.
Tox21 Assay Protocol Summary:
ARE-bla HepG2 cells were dispensed at 2,000 cells/5 ul/well in 1536-well white wall/solid bottom plates using a Multidrop Combi (ThermoFisher Scientific, Waltham, MA) dispenser. After the assay plates were incubated at 37C/5% CO2 for 5 hrs, 23 nL of compounds dissolved in DMSO, positive controls or DMSO only was transferred to the assay plate by a pintool work station (Kalypsys, San Diego, CA). The plates were incubated at 37C/5% CO2 for 16 hrs, followed by addition of 4 ul/well of CellTiter-Glo reagent into the assay plates using a Flying Reagent Dispenser (Aurora Discovery, San Diego, CA). After 30 min incubation at room temperature, the luminescence intensity in the assay plates was measured using a ViewLux (PerkinElmer, Shelton, CT) plate reader.
% is scaled to controls: 0 for no effect and ±100 for the full control effect; potency is read from the fitted curve at half-maximal effect.

Row | Structure (SMILES) | viability change, negative = cytotoxic | Potency
1 | COC(=O)Cc1ccccc1 | 10.6% (inactive) | –
2 | CCOP(=S)(OCC)Oc1ccc(S(C)=O)cc1 (stereo not given) | -4.81% (inactive) | –
3 | COc1ccc2c(c1OC)C(=O)O[C@H]2[C@@H]1c2cc3c(cc2CCN1C)OCO3 | -0.466% (inactive) | –
4 | CCNC(=O)NC(=O)/C(C#N)=N/OC | 5.23% (inactive) | –
5 | CCCCC1C(=O)NC(=O)N(C2CCCCC2)C1=O (stereo not given) | 13.1% (inactive) | –
6 | COc1ccc(C(O)(c2cncnc2)C2CC2)cc1 (stereo not given) | 8.79% (inactive) | –
7 | O=[N+]([O-])/C=C/c1ccccc1 | – | 22 µM (active) and 15.4 µM (active)
8 | CN1C(=O)CN=C(c2ccccc2)c2cc([N+](=O)[O-])ccc21 | 18.6% (inactive) | –
9 | Cc1ncc(C[n+]2csc(CCO)c2C)c(N)n1 | -1.81% (inactive) | –
10 | CC(C)(c1ccccc1)c1cc(-n2nc3ccccc3n2)c(O)c(C(C)(C)c2ccccc2)c1 | 15.4% (inactive) | –
11 | CC(=O)NNc1ccccc1 | -0.203% (inactive) | –
12 | C=CC(=O)OCC | 3.32% [at 94.8 µM] (inactive) | –
13 | CCCCOC(=O)CCC(=O)OCCCC | 5.23% (inactive) | –
14 | SCc1ccccc1 | 0.57% [at 94.8 µM] (inactive) | –
15 | Nc1cccc2ccccc12 | – | inactive
16 | CCCCCCCCCCCCN=C(N)N | -8.9% [at 3.74 µM] (inactive) | –
17 | CCCSP(=S)(OCC)Oc1ccc(SC)cc1 (stereo not given) | 12% (inactive) | –
18 | NCCc1cc(O)c(O)cc1O | -6.72% (inactive) | –
19 | c1ccc2sc(SNC3CCCCC3)nc2c1 | – | inactive
20 | C1CCNCC1 | 3.61% [at 94.8 µM] (inactive) | –

Row | Structure (SMILES) | viability change, negative = cytotoxic | Potency
21 | C#CC(O)(C=CCl)CC (stereo not given) | 7.5% (inactive) | –
22 | Cc1ccc(N)c(C)c1 | – | inactive
23 | CCOC(=O)c1cncn1C(C)c1ccccc1 (stereo not given) | -0.418% (inactive) | –
24 | CCC(C)(C)O | 1.54% (inactive) | –
25 | C[C@]12CC[C@H]3[C@@H](CCC4=CC(=O)CC[C@@H]43)[C@@H]1CC[C@@H]2OC(=O)CCc1ccccc1 | 8.76% (inactive) | –
26 | O=C(Cl)OCCOCCOC(=O)Cl | 7.22% (inactive) | –
27 | O=C(N[C@H]1CN2CCC1CC2)c1ccc2c(c1)OCCO2 | -1.66% (inactive) | –
28 | CCC(C)Cl (stereo not given) | 2.86% (inactive) | –
29 | CCCCCl | 3.67% [at 94.8 µM] (inactive) | –
30 | CCC(C)(C)c1ccc(O)c(C(C)(C)CC)c1 | – | 61.1 µM (active)
31 | O=C(O)C(O)C(O)C(=O)O (stereo not given) | 12.9% (inactive) | –
32 | COP(=O)(OC)OC(Br)C(Cl)(Cl)Br (stereo not given) | – | inactive
33 | CCN(C(C)=O)c1cccc(-c2ccnc3c(C#N)cnn23)c1 | 12.1% (inactive) | –
34 | O=C(Cc1ccccc1)c1ccccc1 | 10.8% (inactive) | –
35 | C[Si](Cn1cncn1)(c1ccc(F)cc1)c1ccc(F)cc1 | 2.93% [at 94.8 µM] (inactive) | –
36 | O=C(O)C(Cl)(Cl)Br | -6.36% [at 94.8 µM] (inactive) | –
37 | CCCC[N+]1(C)[C@@H]2CC(OC(=O)[C@H](CO)c3ccccc3)C[C@H]1[C@@H]1O[C@@H]12 (stereo not given in full) | 10.6% (inactive) | –
38 | C=CC(C)(CCC=C(C)C)OC(=O)c1ccccc1N (stereo not given) | 1.4% [at 94.8 µM] (inactive) | –
39 | CCOc1cccc(C2(N3CCN(c4ccccc4)CC3)CCC(C)CC2)c1 (stereo not given) | 2.22% (inactive) | –
40 | CC(Cl)C(=O)O (stereo not given) | 1.42% [at 94.8 µM] (inactive) | –
